An excerpt weighted towards active compounds, which were near 27% of everything screened.
CYP2C9 inhib – blocks human cytochrome P450 2C9; CYP2C9 Supersomes, luciferin-H conversion, luminescence; inhibition, % at 5 µM; AID 777; 96,000 tested, 20% active;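 active = blocking of liver enzyme CYP2C9 beyond about 50% at 5 µM, limit read from the data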
EphB4 ephrin blk – blocks human EphB4 binding to ephrin-B2; EphB4 LBD / TNYL-RAW-Alexa532 peptide, fluorescence polarization; 97,000 tested, 0.15% active; inhibition, % at 7 µM; P54760; AID 720;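 active = inhibition above the screen-wide mean inhibition plus 3 SD, cut at about 15% in these data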
CYP2C19 inh – blocks human cytochrome P450 2C19. CYP2C19 Supersomes, luciferin-H EGE luminescence, 30 min. inhibition, % at 5 µM. 96,000 tested, 21% active;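 active = CYP2C19 inhibition above a set limit at 5 µM in the primary screen, cut at about 50% in these data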
Target sequence (P33261 whole entry, looked up): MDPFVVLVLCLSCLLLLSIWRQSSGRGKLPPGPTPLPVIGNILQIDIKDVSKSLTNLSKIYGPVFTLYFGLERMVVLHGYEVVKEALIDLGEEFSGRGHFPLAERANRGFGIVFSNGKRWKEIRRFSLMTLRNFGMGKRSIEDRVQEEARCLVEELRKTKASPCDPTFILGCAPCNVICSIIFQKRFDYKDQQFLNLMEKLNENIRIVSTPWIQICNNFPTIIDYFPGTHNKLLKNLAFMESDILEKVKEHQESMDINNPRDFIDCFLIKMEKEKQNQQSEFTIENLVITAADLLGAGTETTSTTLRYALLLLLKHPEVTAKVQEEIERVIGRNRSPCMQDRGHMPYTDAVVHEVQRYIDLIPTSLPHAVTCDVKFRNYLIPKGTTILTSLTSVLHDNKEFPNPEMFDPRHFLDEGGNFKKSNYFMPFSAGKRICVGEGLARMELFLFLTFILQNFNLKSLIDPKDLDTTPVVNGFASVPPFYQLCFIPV
CYP2C19 act – activators of human cytochrome P450 2C19 | activation factor at 5 µM | 96,000 tested, under 10 active | AID 1025 | P33261 | recombinant CYP2C19, luciferin-H EGE luminescence; stronger effect = higher value; 0 = fully inhibited enzyme, 1 = untreated enzyme;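 active = activation factor of at least 2 at 5 µM in the primary screen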
CYP2C9 act – increases human cytochrome P450 2C9 activity. 96,000 tested, 1.4% active. activation factor at 5 µM. AID 1024. P11712. recombinant CYP2C9, luciferin-H conversion, luminescence; stronger effect = higher value; factor 1 = untreated enzyme, 0 = blocked;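 active = activation factor of 2 or more for CYP2C9 at a 5 µM dose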
Each line names hits and unclear results; the compound was inactive in the other large screens.

COC(=O)c1cc2ccsc2n1CC(=O)Nc1cc(Cl)ccc1OC	CYP2C19 inh 51
CSc1cccc(NC(=O)CN(Cc2ccc(Cl)cc2)S(C)(=O)=O)c1	CYP2C9 inhib 91.8, CYP2C19 inh 92.0
CN1CCN(C(=O)c2c(O)c3cccc4c3n(c2=O)CC4)CC1	none (no result: EphB4 ephrin blk)
COc1cccc(NC(=O)N(Cc2cc3cc(C)cc(C)c3[nH]c2=O)CC2COCCO2)c1 (stereo unspecified)	CYP2C9 inhib 56.7
CC(=O)/C(=C/N(C)C)Sc1ccc(C)cc1	CYP2C19 inh 73
O=C(COC(=O)CNC(=O)c1ccco1)Nc1ccc(Cl)cn1	CYP2C19 inh 54
O=C(NCCN1CCN(c2ccccc2F)CC1)C1CCCN(S(=O)(=O)c2cnc[nH]2)C1 (stereo unspecified)	none
CC1(O)C(=O)c2ccccc2N(c2ccccc2)C1=O (stereo unspecified)	none (no result: CYP2C9 inhib, CYP2C19 inh, CYP2C19 act, CYP2C9 act)
Clc1ccc(Cc2ccc(Cl)nn2)c(Cl)c1	CYP2C19 inh 73.0
Fc1ccc(CSc2nncn2NCc2ccccc2)cc1	none (no result: CYP2C9 inhib, CYP2C19 inh, CYP2C19 act, CYP2C9 act)
c1ccc(CCc2nn3c(Cc4ccccc4)nnc3s2)cc1	CYP2C9 inhib 73, CYP2C19 inh 80
CCOC(=O)C1CCCN(C(=O)C2CC(=O)N(c3ccc(C)cc3)C2)C1 (stereo unspecified)	none
O/N=C/c1ccccc1Oc1ccccc1	CYP2C19 inh 73
CCC(=O)N(Cc1cc2cc(OC)ccc2[nH]c1=O)c1cc(C)ccc1C	none
CC(C)c1cc(C(=O)O)n(-c2ccccc2)n1	none
Cc1cc(NC(=O)CCN2C(=O)C3C4C=CC(C4)C3C2=O)c2ccccc2n1 (stereo unspecified)	none
COc1ccc(Nc2ncc(C(=O)N3CCN(c4ccc(F)cc4)CC3)c3ccccc23)cc1	CYP2C9 inhib 66, CYP2C19 inh 61
CCOC(=O)CSc1nc2cc(OC)ccc2cc1C#N	CYP2C9 inhib 89
O=C(c1ccc(CNS(=O)(=O)c2cccc(C(F)(F)F)c2)cc1)N1CCOCC1	none
COc1ccc(C(=O)NCC(=O)NCC2COc3ccccc3O2)cc1 (stereo unspecified)	none
Cc1ccc(C2CC(c3cccc(C)c3)n3ncnc3N2)cc1 (stereo unspecified)	CYP2C9 inhib 57.3, CYP2C19 inh 95.5 (no result: EphB4 ephrin blk)
CN(C(=O)COc1cc(=O)n(C)c2ccccc12)c1cccc(Cl)c1	none
CCOc1ccccc1-c1nnc(SCC(=O)Nc2ccccc2)o1	CYP2C9 act 2.4
C=CCn1c(/N=C/c2ccc3c(c2)OCO3)nc2ccccc21	none (no result: CYP2C9 inhib, CYP2C19 inh, CYP2C19 act, CYP2C9 act)
Cc1cccc(OCCSCc2nc3ccccc3[nH]2)c1	CYP2C9 inhib 61, CYP2C19 inh 72
CCCCn1cnc2c1c(=O)n(C)c(=O)n2C	none (no result: CYP2C9 inhib, CYP2C19 inh, CYP2C19 act, CYP2C9 act)
CC(NC(=O)c1ccccc1)C(=O)NC1=NCCS1 (stereo unspecified)	none
COc1ccc(-n2c(C)cc(C(=O)CSc3nnc(-c4ccoc4C)n3C)c2C)cc1	CYP2C9 inhib 54, CYP2C19 inh 57
CCc1ccccc1N(C)C(=O)CCc1nc(-c2ccc(C)cc2)no1	CYP2C9 inhib 63
O=C(c1ccco1)N1CCN=C1SCc1cccnc1	none
CCOc1ccc(CC(=O)NNC(=S)Nc2ccccc2)cc1Br	CYP2C9 inhib 72, CYP2C19 inh 53
Cc1cccc(N(CC(=O)NCC2CCCO2)C(=O)CCC(=O)Nc2cc(C)on2)c1 (stereo unspecified)	CYP2C9 inhib 52 (no result: EphB4 ephrin blk)
O=c1[nH]cc(COCc2ccccc2)c(=O)[nH]1	none
Cc1cc(C)cc(Oc2ccccc2/C=N\O)c1	CYP2C9 act 2.6
Cc1ccc(S(=O)(=O)N2CCCC(C(=O)NCc3ccccn3)C2)cc1 (stereo unspecified)	none
O=C(c1cccs1)N1CCc2c([nH]c3ccccc23)C1c1ccc(Cl)cc1 (stereo unspecified)	CYP2C9 inhib 51
O=C(CCN1CCCCCC1)Nc1ccccc1F	none (no result: CYP2C9 inhib, CYP2C19 inh, CYP2C19 act, CYP2C9 act)
Cc1cccc(NC(=O)CSc2nnc(-c3ccccc3C)o2)c1	none (no result: CYP2C9 inhib, CYP2C19 inh, CYP2C19 act, CYP2C9 act)
COc1cccc(C2C(C(=O)c3cc4cccc(OC)c4o3)=C(O)C(=O)N2c2cc(C)on2)c1OC (stereo unspecified)	CYP2C9 inhib 85.2
CC1CN(C2CCN(S(=O)(=O)c3ccc4ccccc4c3)CC2)CC(C)O1 (stereo unspecified)	none
CCOc1ccc(OCc2ccc(C(=O)Nc3cccnc3)o2)cc1	none
CC1CCN(C(=O)CSc2nnc(-c3cc4ccccc4cc3O)n2Cc2ccco2)CC1	CYP2C9 inhib 74, CYP2C19 inh 67
CCC(=O)NCC(c1cccs1)N1CCOCC1 (stereo unspecified)	none
Cc1ccc(S(=O)(=O)NNC(=O)CCC(=O)Nc2ccc(C)c(C)c2)cc1	none
C=CCNC(=O)C1CCN(S(=O)(=O)c2ccc(Br)cc2)CC1	CYP2C19 inh 51
COCCn1cc(C(=O)N2CCN(C)CC2)c2c3ccccc3n(C)c2c1=O	none
Cc1cccc(Cn2cc(SCC(=O)Nc3nccs3)c3ccccc32)c1	CYP2C9 inhib 60.4
Cc1c(Cl)cccc1-n1c(SCC(=O)NCc2cccs2)nnc1-c1ccncc1	CYP2C9 inhib 76.6, CYP2C19 inh 96.8
CCOC(=O)C1CCN(C(=O)COc2ccc(N(C)S(=O)(=O)c3cccs3)cc2)CC1	CYP2C9 inhib 90.0, CYP2C19 inh 61.5
CC12CCC(C(=O)NCc3cccnc3)(OC1=O)C2(C)C (stereo unspecified)	none
Cc1ccc(NC(=O)CSc2nnc(-c3ccccc3C)o2)cc1C	none
O=C(CSc1nnc2c3c4c(sc3ncn12)CCCC4)NCc1ccco1	none
Cn1c(SCC(=O)NCc2cccs2)nnc1-c1ccncc1	none
COc1ccccc1C(=O)OCCN1CCOCC1	none
CC(Sc1nnc(-c2cccs2)n1Cc1ccccc1)C(=O)NCc1ccc2c(c1)OCO2 (stereo unspecified)	CYP2C9 inhib 85
c1ccc(-n2c(Sc3cnccn3)nnc2-c2cccs2)cc1	CYP2C19 inh 71
Cc1cc(NC(=O)CSc2nc(-c3ccc(F)cc3)cs2)no1	none
N#CC1=C(C=Nc2ccccc2O)CCC1	none
CCOC(=O)c1c(NC(=O)c2nn(CC)cc2Br)sc2c1CCCCC2	CYP2C9 inhib 82
Cc1ccccc1CN1CCN(S(=O)(=O)c2ccc(F)cc2)CC1	none (no result: CYP2C9 inhib, CYP2C19 inh, CYP2C19 act, CYP2C9 act)
CC(C)C(c1nnnn1Cc1ccccc1)N1CCc2ccccc2C1 (stereo unspecified)	CYP2C9 inhib 53 (no result: EphB4 ephrin blk)
O=C(COC(=O)c1n[nH]c(=O)c2ccccc12)c1ccccc1	none
CCc1ccc(-c2cc(C(F)(F)F)n3nc(C(=O)Nc4c(C)nn(Cc5ccc(F)cc5)c4C)cc3n2)s1	CYP2C9 inhib 70

High-throughput results from PubChem.
